Growth data for eight compounds are collected here from PubChem BioAssay (NCI).

Among the test systems are MOLT-4 leukemia; SR leukemia; RPMI-8226 leukemia; OVCAR-8 ovarian; OVCAR-5 ovarian; OVCAR-4 ovarian; SK-OV-3 ovarian; IGROV1 ovarian; OVCAR-3 ovarian; HS 578T breast; NCI/ADR-RES ovarian; T-47D breast; BT-549 breast; MDA-MB-435 melanoma; SW-620 colon; MCF7 breast; HCT-116 colon; HCC-2998 colon; KM12 colon.
Common to all, as to experiment: NCI-60 one-dose screen, 48 h (100 = growth as untreated, 0 = no growth, -100 = all killed)
Holding throughout (settings): 10 µM unless noted

Compounds without any hit were thinned out: in the full panel of roughly 83,000, 20% have a hit.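 Note: values are percent growth. 100 is the growth of untreated cells, values between 100 and 0 indicate rising inhibition; between -100 and 0 indicates cell death.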 Values without a mark were called inactive. Active and inactive are the calls of the source. How the source made its calls: active means growth percent below 10; inactive means the rest.

Consider `COc1ccc(N(CC(=O)NCCC[Te]c2ccccc2)C(=O)CNC(=O)OC(C)(C)C)cc1`, for which the growth with MOLT-4 leukemia is 12.1%; in the assay on SR leukemia it was 12.7%; in the assay on RPMI-8226 leukemia it was 13%; in the assay with OVCAR-8 ovarian it was 9.87% (active); in the assay with OVCAR-5 ovarian it was 22%; with OVCAR-4 ovarian, 118%. Besides, the growth in the assay with SK-OV-3 ovarian was -7.96% (active); with IGROV1 ovarian, 4.89% (active); in the assay on OVCAR-3 ovarian, 103%; with HS 578T breast it was 11.7%; in the assay on NCI/ADR-RES ovarian, 1.78% (active); with T-47D breast it was 109%. In addition, the growth was -47.8% (active) in the assay with BT-549 breast; 59.4% in the assay with MDA-MB-435 melanoma; 53.1% in the assay on SW-620 colon; 8.66% (active) in the assay with MCF7 breast; -3.11% (active) in the assay with HCT-116 colon; 43.3% with HCC-2998 colon. The growth in the assay on KM12 colon is 19.3%.
As for `COC(=O)[C@@H](C)C[C@H](Cc1ccccc1)NC(=O)c1csc([C@@H](C[C@H](C(C)C)N(C)C(=O)C2(NC(=O)[C@H]3CCCCN3C)CC2)OC(C)=O)n1`, the growth in the assay on MOLT-4 leukemia is 9.45% (active); with SR leukemia it was 11%; in the assay with RPMI-8226 leukemia it was 12.8%; with OVCAR-8 ovarian it was 23.3%; in the assay with OVCAR-5 ovarian, 20.3%; in the assay on OVCAR-4 ovarian it was 44.5%. The growth is 19.1% in the assay on SK-OV-3 ovarian; 27.1% with IGROV1 ovarian; -16.4% (active) in the assay on OVCAR-3 ovarian; 12% with HS 578T breast; 61.8% in the assay with NCI/ADR-RES ovarian; 51.5% with T-47D breast. The growth in the assay on BT-549 breast is 12.8%; with MDA-MB-435 melanoma it was -28.8% (active); in the assay on SW-620 colon, 22.2%; with MCF7 breast, 18.9%; in the assay with HCT-116 colon, 0.459% (active); with HCC-2998 colon, -2.95% (active). The growth in the assay with KM12 colon was 5.25% (active).
With `CC(C)CCC(=O)O[C@H]1CC[C@H]2[C@@H]3CCC4=CC(=O)CC[C@]4(C)[C@H]3CC[C@]12C`, the growth was 96% in the assay with MOLT-4 leukemia; 90.7% with SR leukemia; 98.6% in the assay on RPMI-8226 leukemia; 104% in the assay with OVCAR-8 ovarian; 93% in the assay on OVCAR-5 ovarian; 103% in the assay with OVCAR-4 ovarian. For the same compound, the growth with SK-OV-3 ovarian was 128%; in the assay on IGROV1 ovarian, 96.3%; in the assay on OVCAR-3 ovarian, 97.9%; in the assay on HS 578T breast, 86.9%; in the assay with NCI/ADR-RES ovarian it was 99%; in the assay on T-47D breast it was 102%. Also, the growth in the assay with BT-549 breast was 104%; in the assay on MDA-MB-435 melanoma, 96.6%; with SW-620 colon, 94.5%; in the assay on MCF7 breast, 105%; in the assay with HCT-116 colon, 99.8%; in the assay on HCC-2998 colon, 105%. The growth in the assay on KM12 colon was 95.2%.
Regarding `Cc1cc(N(CCCl)CCCl)ccc1C=Nc1ccc(-c2csc(Cc3ccccc3)n2)cc1`, the growth in the assay with MOLT-4 leukemia is 27.2%; in the assay with SR leukemia it was 27.2%; in the assay on RPMI-8226 leukemia it was 58.5%; with OVCAR-8 ovarian it was 65%; in the assay on OVCAR-5 ovarian it was 54.4%; in the assay with OVCAR-4 ovarian, 64%. Besides, the growth in the assay on SK-OV-3 ovarian was 56%; in the assay with IGROV1 ovarian, 61.7%; in the assay on OVCAR-3 ovarian, 75.2%; in the assay with HS 578T breast it was 106%; in the assay with NCI/ADR-RES ovarian, 61.6%; in the assay with T-47D breast it was 45.3%. The growth in the assay on BT-549 breast is 69%; in the assay on MDA-MB-435 melanoma it was 78.3%; in the assay on SW-620 colon it was 83.2%; in the assay on MCF7 breast, 44.5%; in the assay with HCT-116 colon, 77%; with HCC-2998 colon, 71.7%. Besides, in the assay with KM12 colon, the growth is 89.8%.
On to `Nc1c(F)cc(-c2nc3cc(F)ccc3[se]2)cc1Br`, for which the growth is 91.2% with MOLT-4 leukemia; 15.7% in the assay on SR leukemia; 35.1% with RPMI-8226 leukemia; 93.1% in the assay with OVCAR-8 ovarian; 8.24% (active) in the assay on OVCAR-5 ovarian; 30.1% with OVCAR-4 ovarian. The growth in the assay with SK-OV-3 ovarian is 39.7%; with IGROV1 ovarian, 5.47% (active); in the assay on OVCAR-3 ovarian it was 40.8%; with HS 578T breast, 96.6%; in the assay on NCI/ADR-RES ovarian, 89.8%; in the assay on T-47D breast, -9.56% (active). Moreover, the growth is 43% in the assay with BT-549 breast; 94.2% with MDA-MB-435 melanoma; 84.4% in the assay on SW-620 colon; 2.12% (active) with MCF7 breast; 15.5% in the assay with HCT-116 colon; -35.1% (active) in the assay with HCC-2998 colon. The growth in the assay on KM12 colon was 38.8%.
With `COc1ccc(/C=C\c2cc(OC)c(OC)c(OC)c2)c(NS(=O)(=O)c2ccc(C)cc2)c1O`, the growth with MOLT-4 leukemia was 20.8%; with SR leukemia, 17.2%; with RPMI-8226 leukemia, 31.5%; with OVCAR-8 ovarian, 25.1%; with OVCAR-5 ovarian, 38.8%; with OVCAR-4 ovarian, 31.5%. Besides, the growth with SK-OV-3 ovarian was 25.1%; in the assay with IGROV1 ovarian, 32.2%; in the assay with OVCAR-3 ovarian, -30.9% (active); in the assay with HS 578T breast it was 39.9%; with NCI/ADR-RES ovarian, 7.57% (active); in the assay on T-47D breast it was 96.4%. The growth in the assay with BT-549 breast is 30.6%; in the assay with MDA-MB-435 melanoma, -33.1% (active); in the assay with SW-620 colon it was 24.9%; with MCF7 breast, 14.3%; with HCT-116 colon it was 8.54% (active); in the assay with HCC-2998 colon, 18.7%. The growth with KM12 colon was 3.96% (active).
With `CCCCNC(c1ccc(Cl)cc1)C(O)c1ccc(Cl)cc1` (configuration not stated), the growth in the assay on MOLT-4 leukemia is 9.52% (active); in the assay with SR leukemia, -34.2% (active); in the assay on RPMI-8226 leukemia, -15.1% (active); in the assay on OVCAR-8 ovarian, 49%; in the assay on OVCAR-5 ovarian, 56%; in the assay with OVCAR-4 ovarian it was 65.9%. The growth with SK-OV-3 ovarian is 79.6%; with IGROV1 ovarian, 27%; with OVCAR-3 ovarian, 55.6%; with HS 578T breast, 64.2%; with NCI/ADR-RES ovarian, 40.9%; in the assay with T-47D breast it was 46.4%. Besides, the growth with BT-549 breast is 80.6%; in the assay with MDA-MB-435 melanoma it was 21.4%; in the assay with SW-620 colon it was 2.85% (active); in the assay with MCF7 breast, 3.13% (active); with HCT-116 colon, 5.84% (active); with HCC-2998 colon, -55.7% (active). The growth with KM12 colon is 21.6%.
Regarding `Clc1cc(N2CC2)nc(N2CC2)n1`, the growth in the assay with MOLT-4 leukemia is 46.6%; in the assay on SR leukemia it was 34.7%; in the assay with RPMI-8226 leukemia, 80.4%; in the assay on OVCAR-8 ovarian it was 64.5%; in the assay with OVCAR-5 ovarian it was 102%; in the assay on OVCAR-4 ovarian, 95.2%. For the same compound, the growth with SK-OV-3 ovarian is 71%; in the assay with IGROV1 ovarian, 109%; in the assay with OVCAR-3 ovarian, 107%; with HS 578T breast, 115%; with NCI/ADR-RES ovarian it was 71.7%; with T-47D breast, 87.3%. Further, the growth was 71.8% in the assay on BT-549 breast; 93.7% with MDA-MB-435 melanoma; 61.6% with SW-620 colon; 34.2% in the assay on MCF7 breast; 64.9% in the assay with HCT-116 colon; 78.2% with HCC-2998 colon. For the same compound, in the assay with KM12 colon, the growth was 97.3%.
